Results filed as inconclusive are left out. Entries that show only a call come without a potency. Calls of active or inactive are those of the source. The call rests on the fitted dose curve; in most records, active means well fitted inhibition curve with a large enough effect; inconclusive means small, poorly fitted or top-dose-only effect, or effect the other way; inactive means flat fitted curve, though single readings scatter.
Biological target: Ubiquitin carboxyl-terminal hydrolase 2 (Homo sapiens) (UniProt O75604)
Sequence (O75604 whole entry, looked up): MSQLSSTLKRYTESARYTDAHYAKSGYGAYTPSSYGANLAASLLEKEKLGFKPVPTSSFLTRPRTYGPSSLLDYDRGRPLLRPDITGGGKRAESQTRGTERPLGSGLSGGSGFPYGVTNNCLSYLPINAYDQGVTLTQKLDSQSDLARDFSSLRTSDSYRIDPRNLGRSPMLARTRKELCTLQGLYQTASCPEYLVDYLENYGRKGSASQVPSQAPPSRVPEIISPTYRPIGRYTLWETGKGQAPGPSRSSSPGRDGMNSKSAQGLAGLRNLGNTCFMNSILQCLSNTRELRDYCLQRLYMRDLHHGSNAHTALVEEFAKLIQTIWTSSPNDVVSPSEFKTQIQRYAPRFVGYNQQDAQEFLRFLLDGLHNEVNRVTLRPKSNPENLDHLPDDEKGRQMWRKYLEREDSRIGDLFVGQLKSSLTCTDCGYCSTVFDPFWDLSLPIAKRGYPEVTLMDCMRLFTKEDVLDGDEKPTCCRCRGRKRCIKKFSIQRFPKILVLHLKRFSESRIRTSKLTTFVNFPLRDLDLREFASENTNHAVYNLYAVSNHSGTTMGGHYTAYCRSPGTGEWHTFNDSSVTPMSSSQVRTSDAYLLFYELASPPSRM
Experiment: Ub-rhodamine 110 based assay for inhibitors Ubiquitin-specific Protease USP2a; further: nearly all actives have a fitted effect of over 50% in size
Procedure, shortened: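 5 nM USP2a preincubated with compounds for 30 min at RT in 20 mM Tris-HCl pH 8.0, 2 mM CaCl2, 2 mM beta-mercaptoethanol, 0.05% CHAPS. Cleavage of 150 nM Ub-rhodamine 110 read kinetically (Ex 485/Em 531) for 7 min.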
Potency means the concentration at half of the fitted maximal effect.

SMILES | Potency
CC1CC(C)CN(C(=O)CSc2nnc(-c3ccc(Cl)cc3)o2)C1 (centres undefined) | inactive
CCOC(=O)Nc1ccc(S(=O)(=O)Nc2cc(C)nc(C)n2)cc1 | inactive
Cc1ccc(/C=C2/SC(=S)N(c3ccc(S(=O)(=O)Nc4nccs4)cc3)C2=O)cc1 | 3.55 µM (active)
COC(=O)CSc1nnc(NC(=O)C2CC(=O)N(c3ccc(F)cc3)C2)s1 (centres undefined) | 11.2 µM (active)
CCOC(=O)c1ccc(NC(=O)C2=C(C)Nc3nc(CCCO)nn3C2c2cccc(C)c2)cc1 (centres undefined) | inactive
CN(c1ccccc1)S(=O)(=O)c1ccc(Cl)c(C(=O)NCCc2c[nH]c3ccccc23)c1 | inactive
CCN(Cc1ccncc1)C(=O)c1cccs1 | inactive
COC(=O)c1c(O)c2c([nH]c1=O)CCCC2 | inactive
CCCCC1CCC(C(=O)Nc2ccc(S(=O)(=O)Nc3nccs3)cc2)CC1 (centres undefined) | 10 µM (active)
CC1=NN(C(=O)c2csc(C)c2C)C(O)(C(F)(F)F)C1 (centres undefined) | inactive
COc1cc(/C=C/[N+](=O)[O-])ccc1OCc1cccc(C(=O)O)c1 | inactive
CCC(CO)Oc1cc(NCc2cccc(C)c2)c2ncn(C(C)C)c2c1 (centres undefined) | inactive
O=C1NCC(CN(c2ccccc2)c2ccccc2)O1 (centres undefined) | inactive
COc1ccc(OCC(=O)NCCNC(=O)c2cccnc2)cc1 | inactive
O=C(CCCN1C(=O)c2ccccc2C1=O)NC1=NCCS1 | inactive
CCC(C)(C)n1nnnc1C(c1ccc(C)cc1)N1CCCC1 (centres undefined) | inactive
C=C1c2c(Cl)ccc(O)c2C(O)=C2C(=O)[C@]3(O)C(O)=C(C(N)=O)C(=O)[C@@H](N(C)C)[C@@H]3[C@@H](O)C12 (some centres undefined) | 6.31 µM (active)
CC(=O)c1cccc(NC(=O)C(C)OC(=O)c2cc(=O)[nH]c3ccccc23)c1 (centres undefined) | inactive
CS(=O)(=O)c1nc(-c2ccc(Br)cc2)cc(-c2ccccc2)c1C#N | inactive
CSC1=NCCN1C(=O)Cc1ccc(F)cc1 | inactive

SMILES | Potency
O=C(N/N=C/c1ccc(-c2ccc(S(=O)(=O)Nc3ncccn3)cc2)o1)c1cc2ccccc2cc1O | 4.47 µM (active)
CCOC(=O)C1CCN(C(=O)COC(=O)c2c(C)c(CC)nc3ccccc23)CC1 | inactive
O=C1CC(Nc2ccc(N3CCOCC3)cc2)C(=O)N1c1cccc(C(F)(F)F)c1 (centres undefined) | inactive
CC(C)(C)CC(C)(C)c1ccc(OCCOCC[N+](C)(C)Cc2ccccc2)cc1 | inactive
CC[C@]12c3[nH]c4cc(-c5ccco5)ccc4c3CCN1C(=O)[C@@H](CC(=O)NC/C=C(\C)CCC=C(C)C)C[C@@H]2C(=O)N1CCN(C(=O)C2CC2)CC1 | inactive
NS(=O)(=O)c1ccc(NC(=O)CN2CCCCC2)cc1 | inactive
CCCCCCCCCCOC(=O)Cn1c(COc2ccccc2C)[n+](C)c2ccccc21 | inactive
CN(C)S(=O)(=O)c1ccc(C(=O)NCCN=C2NS(=O)(=O)c3ccccc32)cc1 | inactive
Cc1ccc(NC(=O)c2onc(C)c2Cl)cc1 | inactive
COc1ccc(CC(NC(C)=O)C(=O)NC2CCN(c3nc(C)cc(C)c3C#N)CC2)c(OC)c1 (centres undefined) | inactive
COc1cccc(C(=O)NCc2ccc3[nH]c(C)cc3c2)c1 | inactive
COc1cccc(NC(=O)c2ccccc2-c2nc(-c3cccc(C)c3)no2)c1 | inactive
O=C(Nc1cccc(S(=O)(=O)N2CCCC2)c1)c1cncc(Br)c1 | inactive
CC(OC(=O)c1nsc(Cl)c1Cl)C(=O)NCc1ccco1 (centres undefined) | inactive
c1ccc(-c2ccccc2OCCCN2CCOCC2)cc1 | inactive
COc1ccc(/C=C2\SC(=S)N(NS(=O)(=O)c3ccc(C)cc3)C2=O)c(OC)c1 | 10 µM (active)
O=C(CSCc1cnn(-c2ccccc2)c1-n1cccc1)NCC1CCCO1 (centres undefined) | inactive
O=C(N/N=C/c1cc(Cl)c(O)c(Cl)c1)c1cc2c(ccc3ccccc32)o1 | 11.2 µM (active)
CN1CCN(CCC(=O)N/N=C/c2cc([N+](=O)[O-])ccc2O)CC1 | inactive
